# Shown are actives, neighbours in structure and some others; about 19% of the full set was active somewhere.
# TDP1 cell CPT = DT40-hTDP1 cell growth loss with CPT; chicken DT40 Tdp1-/-;hTDP1 cells + 20 nM CPT, ATP luminescence, 48 h; Potency, µM (doses to about 46.2 µM), for the others: top-dose activity change, negative = growth inhibition, actives largely listed as inhibitors; hit rate 12% among 420,000; AID 686979; also: potency is read from the fitted curve at half-maximal effect; nearly all actives have a fitted effect of over 55% in size
#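 Cell growth measured by CellTiter-Glo luminescence after a minimum 48 h, 37 C compound exposure with 20 nM CPT in Tdp1-knockout DT40 cells stably expressing hTDP1, seeded 400/well; qHTS titration format.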
# Giardia killer = Giardia lamblia killing; hit rate 0.15% among 340,000; Giardia lamblia trophozoite viability; AID 540267; activity change, % at 7.66 µM, hits read low; in the data active = activity change below about -80%; inconclusive = between about -30% and that limit;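 also: parasites exposed to compound for two days anaerobically before the ATP read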
#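 Giardia lamblia trophozoites (100 cells/well) were incubated with compounds for 48 h at 37 deg C under anaerobic conditions. Viability was read as ATP content by one-step luminescence after 15-30 min at room temperature.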
# TDP1 inh = TDP1 (human) enzyme inhibition; hit rate 0.28% among 350,000; Potency, µM (highest dose often 130 µM), for the others: at the highest dose activity change, negative = inhibition, most hits filed as inhibitors; AID 485290; recombinant TDP1, AlphaScreen DNA substrate cleavage; Q9NUW8; also: potency is read from the fitted curve at half-maximal effect; nearly all actives have a fitted effect of over 40% in size
#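 E. coli-derived human Tdp1, 1 nM final. Cpd preinc 15 min RT; substrate 15 nM final, 5 min RT; AS bead mix 10 ug/ml final, 10 min RT. Signal loss = tyrosine-FITC cleavage. No-enzyme wells = max signal.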
# DT40 TDP1 no CPT = qHTS for Inhibitors of human tyrosyl-DNA phosphodiesterase 1 (TDP1): qHTS in cells in absence of CPT | Potency, µM (highest dose often 46.2 µM), for inactives: at the top dose activity change, negative = growth inhibition, hits mostly inhibitors | hit rate 15% among 420,000 | AID 686978, 2013 | DT40 Tdp1-/- hTDP1 cells, no CPT, ATP luminescence, 48 h; also: potency is read from the fitted curve at half-maximal effect; nearly all actives have a fitted effect of over 55% in size
#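 No-CPT arm: Tdp1-/-;hTDP1 DT40 cells (400/well) plus compounds, incubated ≥48 hr at 37 °C. Readout CellTiter-Glo luminescence.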
# ELG1 repair inh = ELG1-dependent DNA repair inhibition; HEK293T ELG1-luciferase reporter, luminescence, 16 h; DNA damage induced by 5-fluorouridine; Potency, µM (highest dose often 46.1 µM), without a hit: at the top dose activity change, negative = inhibition, hits mostly inhibitors; hit rate 2.3% among 330,000; AID 504467; also: potency is read from the fitted curve at half-maximal effect; nearly all actives have a fitted effect of over 55% in size
#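 HEK293T cells expressing luciferase-tagged ELG1 (2,000/well) received 5-Fluorouridine plus compound or DMSO for 16 hr at 37 °C. Luciferase was read by ONE-Glo luminescence after 30 min at room temperature.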
# IL1B secr inh = inflammasome signaling inhibition, IL-1 beta readout. activity change, % at 57.5 µM. hit rate 4.7% among 360,000. AID 743279. THP-1 LPS/ATP IL-1B secretion, AlphaLISA, 16 h; active compounds read low; in the data active = activity change below about -50%; inconclusive = mostly about -30% to -49%
#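 Secreted IL-1B measured by AlphaLISA bead assay after 16 h compound exposure of THP-1 cells; compounds (final up to 57.5 uM) added 1 h before LPS (250 ng/mL) and ATP (1.25 mM) stimulation; lower signal means less secretion.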
# The depositor's hits bear a star; i = inactive; ? = inconclusive; / = no result given; ! = a repeat was not active. Unless noted, calls follow the shape of the dose curve; as a rule, active = well fitted curve in the direction sought with a large enough effect; inconclusive = small, poorly fitted or top-dose-only effect, or another doubt; inactive = no such curve, though single readings can be large; an effect the other way counts as inactive or inconclusive. % is scaled to controls: 0 for no effect and ±100 for the full control effect.
SMILES,TDP1 cell CPT,Giardia killer,TDP1 inh,DT40 TDP1 no CPT,ELG1 repair inh,IL1B secr inh
CC1=NNC(=O)/C1=C\c1cn(-c2ccccc2)nc1-c1ccc(F)cc1,3.7µM*,14,-4%,1.5µM*,?,-100*
Cc1cccc(C)c1-n1nnnc1-c1nc2cc3ccccc3cc2[nH]c1=O,0.52µM*,/,/,0.73µM*,/,8
CCCc1cnc(N2CCN(C(=O)c3ccc(OC)cc3)CC2)nc1,?,-11,/,?,-26%,31
CCN(CC)S(=O)(=O)c1cc(NC(=O)c2cc([N+](=O)[O-])ccc2N2CCOCC2)ccc1C,?,4,6%,16µM*,?,i
COc1ccc(CCNC(=O)[C@@H](NC(=O)N2CC(=O)Nc3ccccc32)C(C)C)cc1OC,1%,17,2%,26%,-14%,14
O=[N+]([O-])c1ccc2c(c1)C=C/C2=C/c1ccccc1,13µM*,/,/,18µM*,/,/
COC(=O)c1cc(Nc2cc(C)c3c(O)cccc3n2)cc(C(=O)OC)c1,21µM*,0,3%,13µM*,?,-21
COc1cccc2sc(N(CCN(C)C)C(=O)c3ccc(S(=O)(=O)N4CCCC4)cc3)nc12,2%,-5,6%,?,?,i
CC(=O)NC(CC(=O)OCC(=O)N1CCN(S(=O)(=O)c2ccc(C)cc2C)CC1)c1ccccc1 (configuration not stated),-9%,7,2%,-27%,-22%,11
COc1ccc(C(=O)Nc2scc(-c3ccc(Cl)cc3Cl)c2C(N)=O)cc1,?,-6,-4%,15µM*,?,?
COc1ccccc1OCCOCCOc1c(C)cc(C)cc1Br,?,7,-11%,23µM*,-5%,-2
O=C(Cn1nc(-c2cccc(Cl)c2)ccc1=O)NCC1COCCO1 (configuration not stated),9%,13,0%,-17%,4%,-19
CSc1cccc(NC(=S)N2CCCN(Cc3ccc(F)cc3)C2)c1,?,-3,6%,?,-6%,-52*
CN(C)c1ccc(/C=C/c2cc[n+](C)cc2)cc1,6.5µM*,-3,2%,5.2µM*,?,0
CC[n+]1c(/C=C/c2ccc(OC)c(OC)c2)ccc2ccccc21,?,8,/,?,?,16
CC(C)CNC(=O)CC(=O)N/N=C/c1ccc(F)cc1,-9%,-4,0%,-3%,5%,-7
CCOC(=O)c1ccc(N2C(=O)c3[nH]nc(-c4ccc(C)cc4)c3C2c2cccc(F)c2)cc1 (configuration not stated),23µM*,/,5%,?,/,/
CN1CCN(c2nc(-c3ccc(C(C)(C)C)cc3)nc3ccccc23)CC1,?,-15,/,21µM*,?,-16
COc1ccc(N2C(=NC(=O)CCC3CCCC3)SC3CS(=O)(=O)CC32)cc1 (configuration not stated),-11%,-9,0%,-18%,?,0
CCN(C[C@H]1N[C@@](Cc2ccccc2)(C(=O)OC)[C@H]2C(=O)N(C)C(=O)[C@@H]12)C(=O)Nc1ccccc1,-15%,13,1%,-25%,7%,24
COc1ccc(Oc2coc3cc(OC(=O)N4CCOCC4)ccc3c2=O)cc1,16µM*,-12,3%,?,?,12
C/C(N)=C(/C#N)C(=O)CSc1nc(C2CCCCC2)n(-c2ccccc2)n1,13µM*!,3,7%,?,?,-6
Nc1[nH]nc2c1NN(c1ccc(Cl)cc1Cl)N2,23%,10,8%,-4%,?,-6
CCCN(CC(=O)c1cc(C)n(C)c1C)S(=O)(=O)c1cccc(C(F)(F)F)c1,23µM*,-22,4%,?,-16%,-3

# Assay outcomes deposited in PubChem BioAssay by National Center for Advancing Translational Sciences (NCATS).
